# Test results: PMC7862700, “An all-to-all approach to the identification of sequence-specific readers for epigenetic DNA modifications on cytosine”
# Tests used:
# Test in all cases: DAPPL (digital affinity profiling via proximity ligation, sequencing); 10 mM Tris-HCl pH 7.5, 50 mM NaCl, 1 mM DTT, 4% glycerol, room temperature, 30 min; GST-TFs on glutathione beads, 16-mer random dsDNA library, 0.1% formaldehyde crosslink after washing; high values mean tight binding
# FEV = target: T1, FEV (Homo sapiens, UniProt Q99581 1-238); conditions: protein: recombinant; tags: N-terminal GST; dsDNA, one strand shown
# T1 sequence: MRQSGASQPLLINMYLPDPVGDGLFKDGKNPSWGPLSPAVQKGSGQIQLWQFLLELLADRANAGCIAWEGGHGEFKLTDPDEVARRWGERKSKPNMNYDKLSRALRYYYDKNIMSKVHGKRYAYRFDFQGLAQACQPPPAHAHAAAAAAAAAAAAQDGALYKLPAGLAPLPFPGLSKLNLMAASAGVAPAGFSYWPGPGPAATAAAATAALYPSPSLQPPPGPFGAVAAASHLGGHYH
# Method in brief: (§1)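 Human transcription factors fused to GST were expressed in yeast, captured on glutathione beads, given DNA barcodes and pooled with a GST-only negative control. Pools were incubated with 200 nmole of a 16-mer random double-stranded DNA library in Tris/NaCl/DTT/glycerol buffer at room temperature for 30 min. They were then washed, crosslinked with 0.1% formaldehyde, proximity-ligated (BsaI/T4 ligase, 1 h, 37 °C), PCR-amplified and sequenced on an Illumina NextSeq500. Binding signal is each 6-mer's read frequency for a factor divided by its frequency for the GST control.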
# ETV5 = ETV5 (Homo sapiens, UniProt P41161 1-510); conditions: protein: recombinant; tags: N-terminal GST; dsDNA, one strand shown
# Method in brief: as §1
# HSF1 = HSF1 (Homo sapiens, UniProt Q00613 1-529); conditions: protein: recombinant; tags: N-terminal GST; chain copies: 3; dsDNA, one strand shown
# Method in brief: as §1
# SPIC = target: T2, SPIC (Homo sapiens, UniProt Q8N5J4 1-248); conditions: protein: recombinant; tags: N-terminal GST; dsDNA, one strand shown
# T2 sequence: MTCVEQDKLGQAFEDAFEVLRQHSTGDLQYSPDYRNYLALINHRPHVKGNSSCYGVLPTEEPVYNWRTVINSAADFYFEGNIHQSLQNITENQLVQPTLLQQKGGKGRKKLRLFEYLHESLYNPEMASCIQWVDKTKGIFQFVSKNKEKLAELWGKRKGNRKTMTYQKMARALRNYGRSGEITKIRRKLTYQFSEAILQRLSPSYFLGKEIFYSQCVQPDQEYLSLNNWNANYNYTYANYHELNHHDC
# Method in brief: as §1
# ELF4 = ELF4 (Homo sapiens, UniProt Q99607 1-663); conditions: protein: recombinant; tags: N-terminal GST; dsDNA, one strand shown
# Method in brief: as §1
# ELK4 = target: T3, ELK4 (Homo sapiens, UniProt P28324-2 1-405); conditions: protein: recombinant; tags: N-terminal GST; dsDNA, one strand shown
# T3 sequence: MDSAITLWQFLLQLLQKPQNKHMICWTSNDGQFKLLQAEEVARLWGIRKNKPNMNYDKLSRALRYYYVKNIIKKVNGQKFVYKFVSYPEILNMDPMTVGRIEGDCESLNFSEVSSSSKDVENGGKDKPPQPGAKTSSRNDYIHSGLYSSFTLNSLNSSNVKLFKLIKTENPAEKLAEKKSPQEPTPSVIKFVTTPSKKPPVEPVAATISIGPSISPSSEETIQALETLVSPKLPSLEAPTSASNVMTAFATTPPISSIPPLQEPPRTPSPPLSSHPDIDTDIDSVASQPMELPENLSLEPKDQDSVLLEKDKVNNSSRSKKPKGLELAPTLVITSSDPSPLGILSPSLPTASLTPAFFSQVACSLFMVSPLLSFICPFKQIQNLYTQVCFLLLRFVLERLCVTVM
# Method in brief: as §1
# ETV2 = target: T4, ETV2 (Homo sapiens, UniProt O00321 1-342); conditions: protein: recombinant; tags: N-terminal GST; dsDNA, one strand shown
# T4 sequence: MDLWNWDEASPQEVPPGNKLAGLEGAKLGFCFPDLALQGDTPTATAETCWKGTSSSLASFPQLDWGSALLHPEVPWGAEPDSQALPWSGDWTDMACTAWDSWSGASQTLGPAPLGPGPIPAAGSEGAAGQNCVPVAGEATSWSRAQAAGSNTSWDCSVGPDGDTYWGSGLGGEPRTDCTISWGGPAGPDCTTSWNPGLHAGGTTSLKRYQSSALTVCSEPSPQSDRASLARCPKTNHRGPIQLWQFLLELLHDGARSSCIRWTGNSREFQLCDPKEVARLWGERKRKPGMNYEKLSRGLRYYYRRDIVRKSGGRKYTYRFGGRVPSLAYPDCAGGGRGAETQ
# Method in brief: as §1
# ELF3 = target: T5, ELF3 (Homo sapiens, UniProt P78545 1-371); conditions: protein: recombinant; tags: N-terminal GST; dsDNA, one strand shown
# T5 sequence: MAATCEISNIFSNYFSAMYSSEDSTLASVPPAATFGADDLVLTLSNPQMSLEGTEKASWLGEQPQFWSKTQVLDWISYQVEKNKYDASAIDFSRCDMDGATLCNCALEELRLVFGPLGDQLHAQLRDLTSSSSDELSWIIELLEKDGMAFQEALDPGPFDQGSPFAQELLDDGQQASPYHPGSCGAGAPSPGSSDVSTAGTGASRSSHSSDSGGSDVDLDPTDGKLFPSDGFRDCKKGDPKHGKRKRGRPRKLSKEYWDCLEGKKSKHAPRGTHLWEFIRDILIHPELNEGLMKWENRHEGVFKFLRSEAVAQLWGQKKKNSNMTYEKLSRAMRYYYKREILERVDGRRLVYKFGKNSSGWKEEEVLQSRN
# Method in brief: as §1
# CRX = CRX (Homo sapiens, UniProt O43186 1-299); conditions: protein: recombinant; tags: N-terminal GST; dsDNA, one strand shown
# Method in brief: as §1
# ETV1 = ETV1 (Homo sapiens, UniProt P50549 1-477); conditions: protein: recombinant; tags: N-terminal GST; dsDNA, one strand shown
# Method in brief: as §1
# ERF = target: T6, ERF (Homo sapiens, UniProt P50548 1-548); conditions: protein: recombinant; tags: N-terminal GST; dsDNA, one strand shown
# T6 sequence: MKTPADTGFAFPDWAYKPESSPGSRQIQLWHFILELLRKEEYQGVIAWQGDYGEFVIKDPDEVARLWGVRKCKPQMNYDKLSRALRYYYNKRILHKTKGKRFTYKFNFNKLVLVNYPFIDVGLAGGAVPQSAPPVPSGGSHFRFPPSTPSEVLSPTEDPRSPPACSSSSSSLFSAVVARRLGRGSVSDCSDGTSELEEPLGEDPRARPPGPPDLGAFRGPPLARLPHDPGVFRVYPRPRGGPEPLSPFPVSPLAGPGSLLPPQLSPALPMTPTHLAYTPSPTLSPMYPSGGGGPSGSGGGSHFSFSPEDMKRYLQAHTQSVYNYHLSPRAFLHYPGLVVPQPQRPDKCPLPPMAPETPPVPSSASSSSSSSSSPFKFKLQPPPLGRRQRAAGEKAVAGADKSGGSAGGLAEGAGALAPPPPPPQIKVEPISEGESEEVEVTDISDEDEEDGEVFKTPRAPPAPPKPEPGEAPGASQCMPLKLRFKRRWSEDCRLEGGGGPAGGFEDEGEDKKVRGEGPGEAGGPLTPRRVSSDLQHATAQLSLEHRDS
# Method in brief: as §1
# ETV3L = target: T7, ETV3L (Homo sapiens, UniProt Q6ZN32 1-361); conditions: protein: recombinant; tags: N-terminal GST; dsDNA, one strand shown
# T7 sequence: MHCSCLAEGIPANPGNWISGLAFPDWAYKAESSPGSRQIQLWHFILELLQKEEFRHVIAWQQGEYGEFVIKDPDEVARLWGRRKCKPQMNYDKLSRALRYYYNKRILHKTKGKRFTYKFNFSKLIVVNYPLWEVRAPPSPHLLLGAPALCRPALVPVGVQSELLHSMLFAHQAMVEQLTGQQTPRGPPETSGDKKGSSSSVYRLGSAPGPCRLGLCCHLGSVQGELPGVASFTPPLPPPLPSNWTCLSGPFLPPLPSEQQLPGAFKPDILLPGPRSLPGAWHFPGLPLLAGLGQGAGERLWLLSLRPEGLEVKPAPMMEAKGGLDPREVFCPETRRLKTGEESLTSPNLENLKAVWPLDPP
# Method in brief: as §1
# ETS2 = target: T8, ETS2 (Homo sapiens, UniProt P15036 1-469); conditions: protein: recombinant; tags: N-terminal GST; dsDNA, one strand shown
# T8 sequence: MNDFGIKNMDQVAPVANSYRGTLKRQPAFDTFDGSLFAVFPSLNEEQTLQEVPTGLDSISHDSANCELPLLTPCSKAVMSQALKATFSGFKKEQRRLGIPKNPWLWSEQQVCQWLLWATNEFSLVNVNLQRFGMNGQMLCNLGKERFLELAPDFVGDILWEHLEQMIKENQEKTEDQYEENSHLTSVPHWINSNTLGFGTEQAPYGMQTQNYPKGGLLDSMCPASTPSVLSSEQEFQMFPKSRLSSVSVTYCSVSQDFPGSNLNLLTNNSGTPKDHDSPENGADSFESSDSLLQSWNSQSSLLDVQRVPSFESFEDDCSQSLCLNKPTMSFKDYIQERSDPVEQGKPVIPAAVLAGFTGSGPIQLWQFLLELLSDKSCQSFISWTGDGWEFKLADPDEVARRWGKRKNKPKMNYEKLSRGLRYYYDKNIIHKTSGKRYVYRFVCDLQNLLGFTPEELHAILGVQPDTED
# Method in brief: as §1
# SPDEF = target: T9, SPDEF (Homo sapiens, UniProt O95238 1-335); conditions: protein: recombinant; tags: N-terminal GST; dsDNA, one strand shown
# T9 sequence: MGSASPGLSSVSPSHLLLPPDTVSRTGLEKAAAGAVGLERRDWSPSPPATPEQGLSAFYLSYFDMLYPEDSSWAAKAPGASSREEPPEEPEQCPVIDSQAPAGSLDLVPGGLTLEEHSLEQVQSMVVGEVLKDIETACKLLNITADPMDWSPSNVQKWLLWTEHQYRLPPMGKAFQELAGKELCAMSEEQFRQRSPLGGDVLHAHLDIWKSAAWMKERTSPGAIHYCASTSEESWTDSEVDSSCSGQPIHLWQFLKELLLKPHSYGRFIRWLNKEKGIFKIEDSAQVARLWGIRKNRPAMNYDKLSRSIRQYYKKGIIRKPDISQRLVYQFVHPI
# Method in brief: as §1
# ETV7 = target: T10, ETV7 (Homo sapiens, UniProt Q9Y603 1-341); conditions: protein: recombinant; tags: N-terminal GST; dsDNA, one strand shown
# T10 sequence: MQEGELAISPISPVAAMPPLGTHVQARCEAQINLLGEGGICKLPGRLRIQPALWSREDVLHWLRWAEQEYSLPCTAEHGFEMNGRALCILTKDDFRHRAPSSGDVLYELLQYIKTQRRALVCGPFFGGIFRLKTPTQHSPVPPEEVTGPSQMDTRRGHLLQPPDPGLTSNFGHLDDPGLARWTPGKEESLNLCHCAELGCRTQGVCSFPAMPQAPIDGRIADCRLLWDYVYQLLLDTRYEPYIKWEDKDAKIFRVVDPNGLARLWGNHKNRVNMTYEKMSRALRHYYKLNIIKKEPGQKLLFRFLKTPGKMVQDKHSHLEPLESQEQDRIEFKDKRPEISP
# Method in brief: as §1
# ELF5 = target: T11, ELF5 (Homo sapiens, UniProt Q9UKW6-2 1-255); conditions: protein: recombinant; tags: N-terminal GST; dsDNA, one strand shown
# T11 sequence: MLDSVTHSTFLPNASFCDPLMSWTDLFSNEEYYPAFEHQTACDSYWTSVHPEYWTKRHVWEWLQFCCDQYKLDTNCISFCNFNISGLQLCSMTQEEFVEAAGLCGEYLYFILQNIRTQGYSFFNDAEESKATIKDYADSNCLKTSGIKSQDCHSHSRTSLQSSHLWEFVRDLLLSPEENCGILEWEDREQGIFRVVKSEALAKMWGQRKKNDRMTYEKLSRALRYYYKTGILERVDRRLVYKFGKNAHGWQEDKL
# Method in brief: as §1
# ETV3 = target: T12, ETV3 (Homo sapiens, UniProt P41162-2 1-143); conditions: protein: recombinant; tags: N-terminal GST; dsDNA, one strand shown
# T12 sequence: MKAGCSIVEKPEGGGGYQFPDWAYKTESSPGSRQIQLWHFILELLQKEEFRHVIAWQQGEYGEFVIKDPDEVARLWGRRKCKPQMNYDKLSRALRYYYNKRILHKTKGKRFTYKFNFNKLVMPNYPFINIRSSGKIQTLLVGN
# Method in brief: as §1
# ETV6 = ETV6 (Homo sapiens, UniProt P41212 1-452); conditions: protein: recombinant; tags: N-terminal GST; dsDNA, one strand shown
# Method in brief: as §1
# HSF1, sequence (Q00613 whole entry): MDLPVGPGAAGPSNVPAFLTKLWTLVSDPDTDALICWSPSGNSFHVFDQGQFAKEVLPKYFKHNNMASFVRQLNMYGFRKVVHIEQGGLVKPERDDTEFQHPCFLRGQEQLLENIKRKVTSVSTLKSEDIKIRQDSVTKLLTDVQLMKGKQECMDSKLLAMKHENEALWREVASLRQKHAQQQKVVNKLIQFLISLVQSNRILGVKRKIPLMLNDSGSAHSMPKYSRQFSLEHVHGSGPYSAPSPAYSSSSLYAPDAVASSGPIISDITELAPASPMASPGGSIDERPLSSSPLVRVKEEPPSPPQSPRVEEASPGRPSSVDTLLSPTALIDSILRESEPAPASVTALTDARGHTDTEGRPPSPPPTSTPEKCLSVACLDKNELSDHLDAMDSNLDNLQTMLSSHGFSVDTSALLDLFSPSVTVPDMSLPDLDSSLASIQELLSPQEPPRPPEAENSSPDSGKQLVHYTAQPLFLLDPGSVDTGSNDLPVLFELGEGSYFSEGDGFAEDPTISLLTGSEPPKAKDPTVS
# ETV1, sequence (P50549 whole entry): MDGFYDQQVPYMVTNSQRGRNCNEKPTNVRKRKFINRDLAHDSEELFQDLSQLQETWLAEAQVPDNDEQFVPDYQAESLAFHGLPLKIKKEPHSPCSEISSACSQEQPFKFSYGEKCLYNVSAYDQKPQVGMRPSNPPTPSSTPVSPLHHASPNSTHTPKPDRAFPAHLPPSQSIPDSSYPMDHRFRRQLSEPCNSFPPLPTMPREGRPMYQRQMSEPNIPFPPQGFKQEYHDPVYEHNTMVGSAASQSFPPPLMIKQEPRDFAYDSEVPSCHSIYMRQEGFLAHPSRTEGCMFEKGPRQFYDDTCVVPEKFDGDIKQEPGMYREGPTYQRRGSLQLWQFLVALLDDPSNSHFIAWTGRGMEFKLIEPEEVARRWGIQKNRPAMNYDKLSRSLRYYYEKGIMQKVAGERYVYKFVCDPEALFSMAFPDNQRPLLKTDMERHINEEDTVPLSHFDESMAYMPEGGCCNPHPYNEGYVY
# ETV5, sequence (P41161 whole entry): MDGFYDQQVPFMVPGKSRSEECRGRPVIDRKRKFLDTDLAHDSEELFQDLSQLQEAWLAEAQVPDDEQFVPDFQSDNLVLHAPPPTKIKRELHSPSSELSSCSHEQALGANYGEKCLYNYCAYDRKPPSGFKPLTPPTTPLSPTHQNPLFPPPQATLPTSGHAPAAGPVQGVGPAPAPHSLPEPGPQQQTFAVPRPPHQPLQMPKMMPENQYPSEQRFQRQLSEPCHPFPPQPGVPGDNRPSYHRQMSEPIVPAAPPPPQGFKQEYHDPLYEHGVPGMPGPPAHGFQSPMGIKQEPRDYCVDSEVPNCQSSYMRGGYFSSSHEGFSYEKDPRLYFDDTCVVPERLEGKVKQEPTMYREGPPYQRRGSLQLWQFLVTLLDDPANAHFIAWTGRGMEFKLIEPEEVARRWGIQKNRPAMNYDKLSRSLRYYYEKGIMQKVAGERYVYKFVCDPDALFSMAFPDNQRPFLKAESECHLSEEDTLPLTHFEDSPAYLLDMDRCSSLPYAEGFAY
# ELF4, sequence (Q99607 whole entry): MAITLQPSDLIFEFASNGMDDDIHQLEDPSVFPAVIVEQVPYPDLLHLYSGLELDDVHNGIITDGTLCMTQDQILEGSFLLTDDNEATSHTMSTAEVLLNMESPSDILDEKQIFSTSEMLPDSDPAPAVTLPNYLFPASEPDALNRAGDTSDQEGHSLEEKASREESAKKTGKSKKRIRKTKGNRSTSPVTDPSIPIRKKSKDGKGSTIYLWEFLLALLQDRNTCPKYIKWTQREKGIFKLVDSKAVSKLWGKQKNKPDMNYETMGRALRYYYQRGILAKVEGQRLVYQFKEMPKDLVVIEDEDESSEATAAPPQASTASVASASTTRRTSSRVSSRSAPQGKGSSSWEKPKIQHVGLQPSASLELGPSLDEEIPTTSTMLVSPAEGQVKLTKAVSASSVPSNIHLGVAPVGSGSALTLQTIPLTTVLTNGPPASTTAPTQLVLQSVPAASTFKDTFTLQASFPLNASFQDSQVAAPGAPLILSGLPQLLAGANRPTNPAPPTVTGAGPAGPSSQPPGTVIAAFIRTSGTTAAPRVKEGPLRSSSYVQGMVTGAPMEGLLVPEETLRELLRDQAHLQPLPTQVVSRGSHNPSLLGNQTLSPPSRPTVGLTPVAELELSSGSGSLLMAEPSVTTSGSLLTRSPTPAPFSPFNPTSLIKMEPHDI
# CRX, sequence (O43186 whole entry): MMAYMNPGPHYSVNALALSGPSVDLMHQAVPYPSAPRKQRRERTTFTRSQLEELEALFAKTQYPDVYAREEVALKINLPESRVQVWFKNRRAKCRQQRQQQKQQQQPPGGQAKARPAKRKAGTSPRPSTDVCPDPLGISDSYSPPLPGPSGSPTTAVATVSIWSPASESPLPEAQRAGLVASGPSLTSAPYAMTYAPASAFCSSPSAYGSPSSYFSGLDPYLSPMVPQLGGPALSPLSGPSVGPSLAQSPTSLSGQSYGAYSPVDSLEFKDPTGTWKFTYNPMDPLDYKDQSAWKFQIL
# ETV6, sequence (P41212 whole entry): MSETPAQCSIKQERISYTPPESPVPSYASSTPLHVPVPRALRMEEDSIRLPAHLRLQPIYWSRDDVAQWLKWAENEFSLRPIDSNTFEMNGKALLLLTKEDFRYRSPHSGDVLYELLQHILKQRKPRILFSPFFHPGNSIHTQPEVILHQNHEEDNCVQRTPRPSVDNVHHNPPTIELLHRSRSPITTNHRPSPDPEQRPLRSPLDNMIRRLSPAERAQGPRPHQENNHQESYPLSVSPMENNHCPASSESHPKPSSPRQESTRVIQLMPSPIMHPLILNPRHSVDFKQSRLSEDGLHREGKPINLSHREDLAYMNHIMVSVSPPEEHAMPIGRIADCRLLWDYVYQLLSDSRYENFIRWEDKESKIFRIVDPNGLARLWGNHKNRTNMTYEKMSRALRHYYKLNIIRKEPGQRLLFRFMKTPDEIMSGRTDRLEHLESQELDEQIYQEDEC
sequence,measurement,setting,value
ACATAT,binding signal,FEV,"1.29 fold enrichment (6-mer frequency, TF over GST control)"
same,binding signal,ETV5,"1.32 fold enrichment (6-mer frequency, TF over GST control)"
same,binding signal,HSF1,"1.04 fold enrichment (6-mer frequency, TF over GST control)"
same,binding signal,SPIC,"1.36 fold enrichment (6-mer frequency, TF over GST control)"
same,binding signal,ELF4,"1.3 fold enrichment (6-mer frequency, TF over GST control)"
same,binding signal,ELK4,"1.22 fold enrichment (6-mer frequency, TF over GST control)"
same,binding signal,ETV2,"1.28 fold enrichment (6-mer frequency, TF over GST control)"
same,binding signal,ELF3,"1.25 fold enrichment (6-mer frequency, TF over GST control)"
same,binding signal,CRX,"1.12 fold enrichment (6-mer frequency, TF over GST control)"
same,binding signal,ETV1,"1.26 fold enrichment (6-mer frequency, TF over GST control)"
same,binding signal,ERF,"1.34 fold enrichment (6-mer frequency, TF over GST control)"
same,binding signal,ETV3L,"1.29 fold enrichment (6-mer frequency, TF over GST control)"
same,binding signal,ETS2,"1.27 fold enrichment (6-mer frequency, TF over GST control)"
same,binding signal,SPDEF,"1.38 fold enrichment (6-mer frequency, TF over GST control)"
same,binding signal,ETV7,"1.37 fold enrichment (6-mer frequency, TF over GST control)"
same,binding signal,ELF5,"1.2 fold enrichment (6-mer frequency, TF over GST control)"
same,binding signal,ETV3,"1.28 fold enrichment (6-mer frequency, TF over GST control)"
same,binding signal,ETV6,"1.21 fold enrichment (6-mer frequency, TF over GST control)"
